The whole screen tested about 340,000 compounds, of which about 12,000 (3.5%) were called active. Inconclusive results (about 18%) are left out. This excerpt belongs to a sample that is enriched for actives. A number with no mark means an inactive call. Calls come from the whole dose curve; as a rule, active = well fitted inhibition curve with a large enough effect; inconclusive = small, poorly fitted or top-dose-only effect, or another doubt; inactive = no such curve, though single readings can be large or run the other way.
Test: qHTS Assay for Inhibitors of Hepatitis C Virus (HCV)
Details: Huh7.5.1 HCVcc-Cre infection, luciferase reporter, 44 h; series mostly up to 41.8 µM; activity change, negative = inhibition: at the top concentration
In short: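 Infectious HCV cell culture screen: compound-treated cells (1,000/well, pre-plated 4 h) are infected with HCVcc-Cre at roughly 0.5 moi and grown 44 h. Infection is quantified by luciferase signal after 15 min substrate incubation at room temperature.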
% is set by controls: 0 for no effect and ±100 for the full control effect; potency is the fitted concentration of half-maximal effect.

Row | SMILES | activity change, negative = inhibition | Potency
1 | CCc1ccccc1NC1c2ccccc2C(=O)N1c1cccnc1 (stereo unspecified) | 11.1% | –
2 | COc1ccc(Br)cc1CN(C)C(=O)C1CC(=O)N(C2CCCC2)C1 (stereo unspecified) | -3.77% | –
3 | O=C(N/N=C/c1cccnc1)c1cc2ccccc2cc1O | 5.01% | –
4 | Cc1cc(Cl)ccc1OCCCC(=O)NCc1ccncc1 | -2.45% | –
5 | COc1cc(CN2CCC(n3nccc3NC(=O)CCCc3ccccc3)CC2)ccc1O | -21% | –
6 | CC[C@]1(C(=O)OC)[C@H]2C(=O)N(Cc3ccccc3)C(=O)[C@H]2[C@H]2CN=C(SCc3ccc(C#N)cc3)N21 | -29.6% [at 8.37 µM] | –
7 | CN(C)c1nc(N)nc(CSc2nnnn2-c2cccc3ccccc23)n1 | – | 3.16 µM (active)
8 | Cc1cc(C(F)(F)F)nn1-c1nc(-c2ccco2)cc(C(F)(F)F)n1 | -21.2% | –
9 | O=C(C[n+]1cc(Br)cc2ccccc21)c1ccc(F)cc1 | – | 10 µM (active)
10 | Cc1cccc(NC(=S)NC(=O)c2ccc(Br)o2)c1 | -5.17% | –
11 | CC(=O)Nc1ccc(C(=O)Nc2cc(S(=O)(=O)N3CCOCC3)ccc2N2CCOCC2)cc1 | -10.7% | –
12 | O=C(O)COc1ccc(/C=N/O)cc1Br | 14.8% | –
13 | Cc1nnc(NCCO)c2ccccc12 | 21.6% | –
14 | CC1CC(C)CN(C(=O)COC(=O)c2ccc3ncsc3c2)C1 (stereo unspecified) | -5.2% | –
15 | CCOc1ccc(C(CC(=O)O)NC(=O)Cc2ccccc2)cc1OC (stereo unspecified) | 20% | –
16 | C[C@H]1CN([C@@H](C)CO)C(=O)Cc2cc(NC(=O)Cc3ccccc3)ccc2O[C@H]1CN(C)S(=O)(=O)c1cccs1 | -7.75% | –
17 | Cc1cc2c(cc1C)N(C(=O)CN1C(=O)c3ccccc3C1=O)C(C)(C)c1ssc(=S)c1-2 | – | 8.91 µM (active)
18 | Cc1ccc(CNC(=O)Cn2cnc3c(NCc4ccccc4)ncnc32)o1 | -2.28% | –
19 | COc1ccc(C(=O)C[n+]2ccc(C)cc2)cc1 | 11% | –
20 | COc1ccc(COC(=O)c2n[nH]c3ccccc23)cc1F | -17.8% | –
21 | c1ccc2c(NCC3CCCO3)nc(-c3ccncc3)nc2c1 (stereo unspecified) | – | 10 µM (active)
22 | Cc1ccc(C(=O)NCCN2CCOCC2)cc1C | 19.4% | –
23 | COc1ccc(CCNC(=O)COC(=O)c2cc(=O)c3ccccc3o2)cc1 | -17.9% | –
24 | O=C(CSc1nnc(COc2ccc(Cl)cc2)n1Cc1ccco1)N1CCNC1=O | 0.329% | –
25 | COc1cc(OC)cc(-c2c(C#Cc3ccsc3)c3cc(-c4ccc(SC)cc4)ccc3n2C)c1 | -10.3% | –
26 | CCc1noc(C)c1C(=O)Nc1nc2ccc(OC)cc2s1 | -17.2% | –

Row | SMILES | activity change, negative = inhibition | Potency
27 | COc1ccc(-c2nnc(SCC(=O)c3cccs3)o2)c(OC)c1 | -14.7% | –
28 | CCN1C(=O)N[C@@H](c2ccccc2)C(C(=O)OC)=C1C | 7.95% | –
29 | Cc1ccccc1CSCCNC(=O)c1ccc(Cl)c(S(=O)(=O)N2CCOCC2)c1 | – | 11.2 µM (active)
30 | O=S(=O)(Nc1ccc(O)c2ccccc12)c1ccc(OC(F)(F)F)cc1 | -0.296% | –
31 | O=C(COC(=O)c1ccc(O)cc1O)NC(=O)c1ccccc1 | 17.8% | –
32 | Cc1ccc(C(c2nnnn2C(C)(C)C)N2CCc3ccccc3C2)cc1 (stereo unspecified) | 8.71% | –
33 | O=C(COc1ccc([N+](=O)[O-])cc1)Nc1ccc(N2CCCC2)cc1 | 2.94% | –
34 | O=C(Nc1ccc(N2C(=O)c3cccc4cccc(c34)C2=O)cc1)c1ccc(N2CCCCC2)c([N+](=O)[O-])c1 | 1.73% | –
35 | CN(C)CCOc1ccc(Cl)cc1C(C)(C)C | 2.11% | –
36 | O=C(CN1CCOCC1)Nc1ccccc1 | -2.17% | –
37 | COc1ccc(Cc2nc(-c3ccccn3)no2)cc1OC | 12.1% | –
38 | Clc1ccc(CSc2nnc(/C=C/c3ccccc3)o2)c(Cl)c1 | -3.62% | –
39 | COC(=O)C1=C(c2cc3ccccc3o2)C[C@@H]2CC[C@H]1N2C(=O)NC1CCCCC1 | – | 7.94 µM (active)
40 | Cc1cc(Br)ccc1NC(=O)c1sc2ncn(CC(=O)N3CCN(c4ccccn4)CC3)c(=O)c2c1C | 9.26% | –
41 | Cc1cc(OCCCCOc2ccc(C#N)cc2)ccc1[N+](=O)[O-] | – | 8.91 µM (active)
42 | CCN(CC)P(=O)(Nc1ccc(SC(F)F)cc1)c1ccc(N(C)C)cc1NC(=O)c1ccco1 (stereo unspecified) | – | 22.4 µM (active)
43 | CC1O[C@H](OC2C(COC3OC(CO)C(O)[C@H](O)C3O)OC(OC3CC[C@]4(C)C(CC[C@@]5(C)[C@@H]4C=C[C@]46OC[C@@]7(CCC(C)(C)C[C@H]74)C(O)C[C@@]56C)C3(C)C)C(O)C2O)C(O)C(O)C1O (stereo partly specified) | 3.93% | –
44 | CC(=O)c1c(C)oc2ccc(NS(=O)(=O)c3ccccc3)cc12 | -15.2% | –
45 | COc1ccccc1C(=O)NCC(=O)NCCSc1ccc(Br)cc1 | 31.4% | –
46 | COc1ccc(OCCCCN2CCC(C)CC2)cc1 | -9.49% | –
47 | CCCOc1ccc(N/C=C/C(=O)C(C)(C)C)cc1 | 3.9% | –
48 | Cc1ccc(S(=O)(=O)N(Cc2cc3ccccc3[nH]c2=O)CC2CCCO2)cc1 (stereo unspecified) | -14.3% | –
49 | O=C(CN1C(=O)NC2(CCCCCCC2)C1=O)NCc1ccc(F)cc1 | -0.305% | –
50 | COc1ccc(NC(=O)N(C)C[C@H]2Oc3ccc(NC(=O)C4CC4)cc3C(=O)N([C@H](C)CO)C[C@@H]2C)cc1 | -1.35% | –
51 | C/C(=N\Nc1ccc(Cl)nn1)c1ccccc1O | – | 0.501 µM (active)

— PubChem BioAssay AID651820 (National Center for Advancing Translational Sciences (NCATS), 2012)
